Rows were chosen to be rich in hits. Some 12% of all compounds tested hit in one or more screens of this group.
BAZ2B inh: blocks human BAZ2B. Q9UIF8. AlphaScreen BAZ2B-H3K14Ac peptide displacement. Potency, µM (titrated, usually from 114 µM), inactives show top-dose activity change, negative = inhibition, usual class: inhibitors. 360,000 tested, 4.4% active; note: % is set by controls: 0 for no effect and ±100 for the full control effect; nearly all actives have a fitted effect of over 60% in size
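BAZ2B 50 nM plus b-H3(5-23)K14Ac 50 nM, PBS pH 7.4/0.01% Tween-20, 30 min RT; compound added (max 110 uM), 30 min RT; streptavidin donor/Ni-chelate acceptor beads 10 ug/mL final, 20 min dark; AlphaScreen read.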
Sfp PPTase inh: Sfp phosphopantetheinyl transferase inhibition; 310,000 tested, 3.5% active; Potency, µM, for the others: largest response in the series, negative = inhibition, actives largely listed as inhibitors; Q9F4F7; Biochemical Sfp PPTase activity, qHTS;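 note: the enzyme is Sfp with the accession as filed and its product quenches rhodamine fluorescence; 0% = enzyme reaction without inhibitor and -100% = no enzyme wells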
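Reaction rates are the 30-min fluorescence difference (ex 525, em 598 nm) in wells containing 15 nM Sfp, 5 uM rhodamine-CoA and 12.5 uM BHQ-2-YbbR at pH 7.6 with 10 mM MgCl2.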
L3MBTL1 inh: L3MBTL1 (human) inhibition; Q9Y468; AlphaScreen L3MBTL1–H3K9me1 peptide binding; Potency, µM (highest dose often 57.1 µM), without a hit: at the top dose activity, negative = inhibition, actives largely listed as inhibitors; 230,000 tested, 0.66% active; note: % is set by controls: 0 for no effect and ±100 for the full control effect; nearly all actives have a fitted effect of over 60% in size
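Displacement of a biotinylated histone H3(1-15) peptide monomethylated at Lys9 (75 nM) from L3MBTL1 (50 nM) was measured by AlphaScreen after a 30 min room-temperature compound incubation; cefsulodin titration served as intraplate control.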
JMJD2A Tudor: JMJD2A Tudor domain (human) inhibition. O75164. AlphaScreen JMJD2A-Tudor / H3K4me3 peptide binding. Potency, µM (top dose mostly 114 µM), for inactives: top-dose activity change, negative = inhibition, hits mostly inhibitors. 390,000 tested, 4.4% active; note: % is set by controls: 0 for no effect and ±100 for the full control effect; nearly all actives have a fitted effect of over 50% in size
G9a block: blocks human histone lysine methyltransferase G9a | G9a H3K9 monomethylation, AlphaScreen, 2 h | Potency, µM (doses to about 102 µM), inactives show at the highest dose activity, negative = inhibition, usual class: inhibitors | 350,000 tested, 8.8% active; note: % is set by controls: 0 for no effect and ±100 for the full control effect; nearly all actives have a fitted effect of over 75% in size
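G9a (20 nM) preincubated 15 min RT with compounds, then 500 nM biotinylated H3K9 peptide and 20 uM SAM added; 2 h RT reaction. Monomethyl-H3K9 product detected by AlphaScreen with anti-H3K9me1 antibody, streptavidin donor and anti-rabbit IgG acceptor beads.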
HP1b chromo inh: inhibitors of HP1-beta chromodomain binding to methylated histone tails; AlphaScreen HP1-beta / biotin-H3K9me3 peptide binding; Potency, µM (top dose mostly 114 µM), inactives show top-dose activity change, negative = inhibition, actives largely listed as inhibitors; 390,000 tested, 0.56% active; AID 540317; note: nearly all actives have a fitted effect of over 70% in size
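Compound inhibition of the preformed complex between 50 nM HP1-beta and 50 nM biotinylated H3K9me3 peptide was read by AlphaScreen. Buffer was PBS pH 7.4 with 0.01% Tween-20. Incubations ran 30 min at room temperature, with 10 ug/mL donor/acceptor beads.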
Active calls of the source: *; u = inconclusive; x = no result given; ! = not confirmed by another sample; [ ] = another dose, or the depositor's remark. Calls come from the whole dose curve; as a rule, active = well fitted curve in the direction sought with a large enough effect; inconclusive = small, poorly fitted or top-dose-only effect, or another doubt; inactive = no such curve, though single readings can be large; an effect the other way counts as inactive or inconclusive. Potency is the fitted concentration of half-maximal effect.

SMILES	BAZ2B inh	Sfp PPTase inh	L3MBTL1 inh	JMJD2A Tudor	G9a block	HP1b chromo inh
COC(CN(C(=O)CCl)C(C(=O)NC1CCCCC1)c1ccc(Cl)cc1)OC (centres undefined)	10%	7%	16%	-9%	-6%[59 µM]	22%
CS(=O)(=O)c1ccc(C(=O)Nc2cc(S(C)(=O)=O)ccc2Cl)cc1	0%	0%	3%	-12%	45µM*	11%
Cc1nn2c(=S)[nH]nc2[nH]c1=O	x	13µM*	6%	28µM*	7.1µM*	-16%
O=C(CNC(=S)N(CCCN1CCOCC1)Cc1cccs1)NCc1ccccc1Cl	-18%	11%	x	-16%	71µM*	66%
Cc1ccc(C(=O)OCC(=O)Nc2ncc(Cl)cc2Cl)cc1NC(=O)c1ccco1	-30%	0%	x	u	45µM*	14%
COC(=O)c1sccc1NC(=S)Nc1cccc(F)c1	-7%	-4%	5%	-2%	x	40%
CCc1ccc(-c2nc(CS(=O)CC(=O)NCCc3ccccc3)c(C)o2)cc1 (centres undefined)	-10%	-15%	x	-21%	79µM*	22%
Cc1cc(SCC(=O)Nc2ccccc2)nc(C)n1	-6%	17%	-1%	9%	-5%[59 µM]	36%
Cc1ccc(C(C)C)c(OCC(=O)Nc2ccc(-c3nc4ncccc4o3)cc2C)c1	3%	x	x	9%	7%[59 µM]	45%
CCc1cccc(CN2CCC(CNC(=O)Nc3ccc(Cl)cc3)CC2)c1	50µM*	18%	-9%	-19%	-13%	27%
Cc1[nH]cnc1CSCCN	u	7.1µM*	32%	1µM*	u	-6%
COC1C(O)CC(=O)OC(C)C/C=C/C=C/[C@@H](OC2CCC(N(C)C)C(C)O2)C(C)C[C@@H](CC=O)[C@@H]1O[C@H]1OC(C)[C@H](O[C@@H]2C[C@@](C)(O)C(O)C(C)O2)C(N(C)C)C1O (some centres undefined)	x	-4%	x	x	10%[2.33 µM]	x
CCOC(=O)CCC(=O)Nc1nnc2n1CCS2	u	x	x	40µM*	13µM*	-7%[57 µM]
COc1cccc(N2CCN(C(=O)c3ccc4c(=O)n(CCc5ccccc5)c(=O)[nH]c4c3)CC2)c1	-2%	x	x	-9%	1%[59 µM]	35%
COc1ccc(Cl)cc1NC(=O)CSc1nnc(C2CC2)n1N	10%	x	8%	-11%	79µM*	26%
Cc1ccc(OCCCN(C)C)c(Br)c1	79µM*	1%	-6%	3.2µM*	u	u
CC(C)NCC(O)COc1ccc(CCOCC2CC2)cc1 (centres undefined)	-1%	7%	5%	-14%	35µM*!	17%
O=C(O)C1CCC(C(=O)O)SS1 (centres undefined)	x	x	x	-17%	x	6%
O=c1ccn(Cc2ccccc2)c(=O)n1Cc1ccccc1	4%	7%	-2%[11.4 µM]	3%	-2%[59 µM]	26%
COc1ccc(/C=C/C(=O)C2C(=O)C=C(C)OC2=O)cc1O (centres undefined)	50µM*	5%	2%	-23%	-23%[59 µM]	-17%
COc1ccc(S(=O)(=O)NCC(c2ccc(C)cc2)N2CCN(C)CC2)cc1 (centres undefined)	-4%	x	-12%	-21%	u	5%
COc1ccc(NC(=O)CSCC(=O)Nc2sccc2C#N)cc1	-6%	x	-18%	-17%	40µM*	25%
Cc1ccc(-c2ccccc2)n1-c1ccc(C(=O)O)cc1	u	71µM*	-14%	u	10µM*	1%
COc1ccc(C2NC(=O)NC(C)=C2C(C)=O)cc1 (centres undefined)	3%	-7%	-19%	-16%	13µM*	18%
Cc1cc(C)c2c(n1)nn1c(C)c(CCC(=O)Nc3cccc(C)c3C)c(C)nc21	3%	x	x	-5%	-9%[59 µM]	37%
SMILES	BAZ2B inh	Sfp PPTase inh	L3MBTL1 inh	JMJD2A Tudor	G9a block	HP1b chromo inh
COc1ccccc1OCCSc1nc2ccccc2n1CCC(=O)O	-2%	2%	8%	-12%	x	19%
O=C(/C=C/c1ccc(Cl)cc1)NC(=S)Nc1ccc(N2CCOCC2)c(Cl)c1	5%	u	14%	u	22µM*	u
O=C(/C=C/c1ccccc1)Nc1sc2c(c1C(=O)O)CCC2	-32%	11%	-17%	-18%	50µM*	16%
CC1C(=O)CCC2[C@]1(C)CCC1[C@]2(C)CC[C@@]2(C)C3CC(C)(C)CC[C@]3(C)CC[C@@]12C (some centres undefined)	x	7%	x	x	-33%[2.33 µM]	x
Cc1ccc(Nc2c(-c3ccccc3)nc3cnccn23)cc1	-12%	11%	x	10%	10%	36%
O=C(CCS(=O)(=O)c1ccc(Cl)cc1)Nc1nnc(-c2ccco2)o1	u	x	-4%	u	-37%	37%
COP(=O)(c1ccc(N(C)C)cc1)C(O)c1ccccc1 (centres undefined)	-17%	-1%	x	-11%	1%	5%
Cc1ccc(S(=O)(=O)NNC(=O)Nc2ccccc2F)c(C)c1	-18%	12%	x	-12%	50µM*	30%
Cc1cc(C2=NNC(=Nc3ccccc3)SC2)c(C)n1C	u	32µM*	x	u	8.9µM*	u
CN1CCN(C(=O)c2cc([N+](=O)[O-])ccc2Cl)CC1	-1%	7%	0%	-16%	50µM*	38%
COc1ccc(Cn2c(C(=O)O)c(CNCc3ccco3)c3ccc(OC)cc32)cc1	u	x	x	-29%	-9%[59 µM]	15%
CCN(CC)c1ccc(-c2nnc(SCC(=O)N(CCOC)c3c(N)n(CC(C)C)c(=O)[nH]c3=O)o2)cc1	-34%	x	-5%	-12%	-51%	3%
COCCN1C(=O)/C(=C/c2ccc(Oc3ccc([N+](=O)[O-])cn3)c(OC)c2)SC1=Nc1ccccc1	-5%	10%	3%	u	-1%[59 µM]	-19%
CN1CCN(C(=O)CSc2nnc(COc3ccc(Cl)cc3)o2)CC1	8%	8%	x	5%	12%	2%
Cc1cnc(CNc2cc(-c3ccc(N(C)C)cc3)ncn2)cn1	x	2%	x	x	-23%[0.501 µM]	x
COc1ccccc1-c1noc(-c2ccc(NCc3ccco3)c([N+](=O)[O-])c2)n1	1%	x	x	5%	-35%[59 µM]	41%
CC1CC1c1ccc(/C=C(\C#N)C(=O)Nc2ccc(Cl)cc2Cl)o1 (centres undefined)	-11%	56µM*	-13%	-16%	-5%[59 µM]	28%
Cc1ccc(-n2nc(CO)c(C(=O)NCc3cccnc3)n2)cc1C	-11%	x	x	-9%	2%[59 µM]	19%
CC(C)c1ccccc1OCC(O)CN1CCN(S(=O)(=O)c2ccc([N+](=O)[O-])cc2)CC1 (centres undefined)	40µM*	-22%	x	20µM*	35µM*	u
CN(C)c1ccc(C(C(=O)NCc2ccccc2)N(Cc2cccnc2)C(=O)c2snc(C(N)=O)c2N)cc1 (centres undefined)	u	15%	x	u	50µM*	5%
Cc1ccc(OCCC(=O)OCC(=O)c2c(N)n(C)c(=O)n(C)c2=O)cc1	4%	x	-4%	-5%	-2%[0.501 µM]	11%

Screens: PubChem BioAssay, National Center for Advancing Translational Sciences (NCATS)
